Structures are written as SMILES. “And” between values parts separate entries of the source, which are not always exact repeats. Identical values can stand only once. Results filed as inconclusive are left out. The source made the active and inactive calls. Unless noted, calls come from the whole dose curve; as a rule, active = well fitted curve in the direction sought with a large enough effect; inconclusive = small, poorly fitted or top-dose-only effect, or another doubt; inactive = no such curve, though single readings can be large; an effect the other way counts as inactive or inconclusive.

The results in this text go back to PubChem BioAssay (NCATS).

Experiment [1] in a line: qHTS Assay for Identifying Gametocytocidal Compounds (AID 743244).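 For max response: % is set by controls: 0 for no effect and ±100 for the full control effect; actives lower the fluorescent signal which means gametocytes are killed.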 Note: potency is the fitted concentration of half-maximal effect. The following applies: P. falciparum 3D7 stage III-V gametocytes, alamarBlue, 72 h; max response: stronger effect = lower value. Summed up:
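Using 20,000 stage III–V 3D7 gametocytes per well, compounds were incubated 72 h under 37 °C/5% CO2. Viability was then assessed by 24 h alamarBlue reduction, measured fluorometrically at 525/598 nm.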
In general terms: qHTS replaces the single test concentration by a dilution series.

Experiment [2] in a line: qHTS assay for cell viability of HEK293 cells (AID 743288). Note: % is set by controls: 0 for no effect and ±100 for the full control effect; nearly all actives have a fitted effect of over 50% in size. The following applies: ATP luminescence (CellTiter-Glo), 18 h; max response: stronger effect = lower value. The gist of the method:
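Readout is luciferase-coupled ATP content (CellTiter-Glo luminescence, 30 min room temperature) as a measure of metabolically competent cells. Parental HEK293 cells were plated 5 h or more before compound addition, then treated 18 h at 37 C.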

The nature of experiment [3]: qHTS assay for cell viability of the p53RE-bla HCT-116 cell line (AID 743292). Note: % is set by controls: 0 for no effect and ±100 for the full control effect; nearly all actives have a fitted effect of over 55% in size. Summed up: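 Viability of compound-treated p53RE-bla HCT-116 cells is taken from ATP-dependent luciferase luminescence. Treatment lasts 16 h at 37 C after a 5 h settling period; detection follows 30 min at room temperature.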
Experiment [4] can be described thus: qHTS profiling for inhibitors of Plasmodium falciparum (3D7) proliferation (AID 743322; call rule not given here;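 note: infected erythrocytes exposed to compound for 72 h before lysis; 100% = DMSO vehicle wells and 0% = 0.29 µM artemisinin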). The conditions noted are these: P. falciparum 3D7 proliferation; at 28.7 µM (top of the series) unless noted. The gist of the method:
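Parasite DNA was quantified by SYBR Green I fluorescence (ex 485, em 535 nm) after overnight lysis in saponin/Triton buffer at room temperature. Cultures at 0.3% parasitemia and 2.5% hematocrit were first exposed to compound for 72 h at 37 C; signals were normalised to artemisinin (0.29 uM) and vehicle wells.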

Experiment [5] is described as follows: qHTS profiling for inhibitors of Plasmodium falciparum (DD2) proliferation (AID 743323; call rule not given here). The following applies: lower = more inhibition; at 28.7 µM (top of the series) unless noted. The gist of the method: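 Parasite proliferation measured via DNA-dye fluorescence, as uninfected erythrocytes lack DNA. Cultures at 0.3% parasitemia and 2.5% hematocrit incubated 72 h with compound; signal scaled between vehicle and 0.29 uM artemisinin wells.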

A short description of experiment [6]: qHTS profiling for inhibitors of Plasmodium falciparum (HB3) proliferation (AID 743324).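 Note: 100% = DMSO vehicle wells and 0% = artemisinin-treated control wells.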 The conditions noted are these: Plasmodium falciparum HB3 blood-stage proliferation; at 28.7 µM (top of the series) unless noted. The gist of the method:
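SYBR Green fluorescence (485 ex/535 em) of lysed cultures, incubated overnight at room temperature in the dark, quantifies parasite DNA. Infected erythrocytes at 0.3% parasitemia and 2.5% hematocrit were exposed 72 h; values normalized to DMSO and 0.29 uM artemisinin controls.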

In the case of `OC[C@H]1O[C@@](CO)(O[C@H]2O[C@H](CO)[C@@H](O)[C@H](O)[C@H]2O)[C@@H](O)[C@@H]1O`, the max response was 6.47% (inactive) in experiment [1] and -4.31% (inactive) in experiment [2]. For the same molecule, the molecule was classed as inactive in experiment [3].

As to `c1ccc2ccccc2c1`, the max response in experiment [1] was 6.18% (inactive); in experiment [2], -14.2% (inactive) and 4.14% (inactive). The outcome in experiment [3] was inactive.

With `C[C@H](CCC(=O)O)[C@H]1CC[C@H]2[C@@H]3[C@H](O)C[C@@H]4C[C@H](O)CC[C@]4(C)[C@H]3C[C@H](O)[C@]12C`, the max response in experiment [1] is -6.23% (inactive); in experiment [2] it was -4.94% (inactive). For the same molecule, the result in experiment [3] was inactive.

Turning to `C[C@H](CCC(=O)O)[C@H]1CC[C@H]2[C@@H]3CC[C@@H]4C[C@H](O)CC[C@]4(C)[C@H]3C[C@H](O)[C@]12C`, the max response in experiment [1] is 6.91% (inactive); in experiment [2], 3.72% (inactive). Besides, the molecule was classed as inactive in experiment [3].

Regarding `O=c1n(CC2CO2)c(=O)n(CC2CO2)c(=O)n1CC1CO1` (stereo not given), the max response in experiment [1] was 6.57% (inactive); in experiment [2] it was -25.2% (inactive) and -21.7% (inactive). For the same molecule, the result in experiment [3] was inactive.

On to `CCN(CC)C(=S)S`, for which the Potency in experiment [1] is 6.31 µM (active). Further, the remaining parasite growth % (stronger effect = lower value) in experiment [4] turned out to be 87.7%. In experiment [5], this molecule came in with an activity, percent of control of 82.5%. Also, the remaining proliferation (% of control), lower = more inhibition in experiment [6] was determined as 84.6%.

In the case of `CC(C)O`, the max response was 0.211% (inactive) in experiment [1] and -16.4% (inactive) in experiment [2]. The outcome in experiment [3] was inactive.

`C=C(C)C1CC=C(C)CC1` (stereo not given): the max response was 0.817% (inactive) in experiment [1]; -3.42% (inactive) and -10.2% (inactive) in experiment [2]. Further, in experiment [3], the molecule was classed as inactive.

Take `CO[C@@H]1[C@H](OC(=O)/C=C/C=C/C=C/C=C/C(=O)O)CC[C@]2(CO2)[C@H]1[C@@]1(C)O[C@@H]1CC=C(C)C`: the max response in experiment [2] is -10.5% (inactive). For the same molecule, in experiment [3], the outcome was inactive.

For the molecule `Nc1nccs1`, the max response in experiment [1] was 1.76% (inactive); in experiment [2], -5.55% (inactive). Besides, the outcome in experiment [3] was inactive.
